# Screening results: PubChem, The Scripps Research Institute Molecular Screening Center
# ZTA DNA inh = blocks Epstein-Barr virus ZTA, an EBNA-1 counter-screen. P03206. ZTA-DNA binding, fluorescence polarization. inhibition, % at 11 µM. 320,000 compounds, 0.15% hits; in the data active = inhibition above about 33%
# pPAFAH inh = inhibitors of human plasma PAF acetylhydrolase (pPAFAH). inhibition, % at 3.39 µM. 330,000 compounds, 1.5% hits. recombinant pPAFAH, FP-rhodamine probe fluorescence polarization;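 active = inhibition above the mean inhibition across the screen plus 3 SD, cut at about 25% in these data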;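 also: inhibitors block binding of the rhodamine activity-based probe so polarization drops; 0% = enzyme with DMSO and 100% = wells lacking pPAFAH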
# Target sequence (Q13093 whole entry, looked up): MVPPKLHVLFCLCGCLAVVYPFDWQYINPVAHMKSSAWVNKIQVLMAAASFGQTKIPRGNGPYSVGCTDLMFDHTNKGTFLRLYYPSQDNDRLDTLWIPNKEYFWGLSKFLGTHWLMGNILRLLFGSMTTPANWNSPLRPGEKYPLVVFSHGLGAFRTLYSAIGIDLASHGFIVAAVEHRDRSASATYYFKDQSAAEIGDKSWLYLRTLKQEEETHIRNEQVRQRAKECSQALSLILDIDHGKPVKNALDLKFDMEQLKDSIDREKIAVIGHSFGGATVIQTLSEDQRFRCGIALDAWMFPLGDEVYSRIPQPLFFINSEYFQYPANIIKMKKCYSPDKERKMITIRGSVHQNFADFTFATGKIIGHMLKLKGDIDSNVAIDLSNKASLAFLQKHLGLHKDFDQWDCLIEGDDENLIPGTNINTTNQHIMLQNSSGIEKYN
# EBNA-1 inhibitor = blocks EBNA-1 binding to DNA | EBNA-1 DNA binding, fluorescence polarization | inhibition, % at 14.8 µM | 300,000 compounds, 0.34% hits; in the data active = inhibition above about 28%
# PAFAH1B2 inh = inhibitors of human PAFAH1B2. recombinant PAFAH1B2, FP-rhodamine activity probe, fluorescence polarization. inhibition, % at 3.39 µM. 340,000 compounds, 1.2% hits. AID 492953;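 active = inhibition above the mean of all tested compounds plus 3 SD, cut at about 24% in these data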;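 also: 0% = enzyme with DMSO and 100% = wells lacking PAFAH1B2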
# PAFAH1B3 FP inh = blocks human PAF acetylhydrolase 1B catalytic subunit 3 | Q15102 | recombinant PAFAH1B3, FP-rhodamine probe, fluorescence polarization | inhibition, % at 3.39 µM | AID 492972 | 340,000 compounds, 0.28% hits;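 active = inhibition above the screen-wide average of all tested compounds plus 3 SD, cut at about 25% in these data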;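 also: 0% = enzyme with DMSO only and 100% = wells lacking PAFAH1B3 protein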
# Target sequence (Q15102 whole entry, looked up): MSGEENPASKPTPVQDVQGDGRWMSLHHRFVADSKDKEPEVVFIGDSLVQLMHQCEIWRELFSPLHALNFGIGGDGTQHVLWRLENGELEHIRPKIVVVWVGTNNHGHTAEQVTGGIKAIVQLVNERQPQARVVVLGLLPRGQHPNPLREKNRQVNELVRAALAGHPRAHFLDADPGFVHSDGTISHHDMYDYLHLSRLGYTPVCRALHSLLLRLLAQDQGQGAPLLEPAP
# PAFAH2 inh = PAFAH2 (human) inhibition | Q99487 | recombinant PAFAH2, FP-rhodamine activity probe, fluorescence polarization | inhibition, % at 3.39 µM | 340,000 compounds, 0.99% hits;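 active = inhibition above the mean over all tested compounds plus 3 SD, cut at about 30% in these data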;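 also: inhibitors block probe labeling of enzyme so polarization drops; 0% = enzyme with DMSO and 100% = wells lacking PAFAH2 protein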
# EBNA-1 inh conf = EBNA-1 (EBV) inhibition, confirmation; shares compounds with EBNA-1 inhibitor; Recombinant EBNA-1 DBD, Cy5-DNA fluorescence polarization; inhibition, % at 14.8 µM; 830 compounds, 35% hits;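 active = mean inhibition across replicates above a set limit taken from the earlier primary screen, cut at about 28% in these data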;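 also: plate controls were EBNA-1 protein with DMSO for no effect and wells lacking EBNA-1 for full effect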
# ZTA DNA inh trip = counter-screen for EBNA-1 inhibitors: Epstein-Barr virus ZTA inhibitors, triplicate; shares compounds with EBNA-1 inhibitor; Zta-ZRE DNA binding, Cy5 fluorescence polarization; inhibition, % at 11.1 µM; 830 tested, under 10 active;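 active = mean inhibition over triplicates above a set limit taken from the primary EBNA-1 screen, cut at about 37% in these data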;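 also: purified full length Zta protein with Cy5 labeled ZRE DNA probe; 0% = Zta with DMSO and 100% = wells lacking Zta protein; inhibitors lower polarization by freeing the labeled DNA probe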
# pPAFAH confirm = pPAFAH (human) inhibition, confirmed; shares compounds with pPAFAH inh; recombinant pPAFAH, FP-Rh probe fluorescence polarization; inhibition, % at 3.39 µM; 2,300 compounds, 72% hits; AID 463230;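 active = mean inhibition of the triplicate above the hit cutoff set for the earlier primary screen, cut at about 25% in these data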;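 also: 0% = enzyme with DMSO and 100% = wells lacking pPAFAH enzyme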
# Active calls of the source: *; / = no result given. Only some compounds are listed: those with a hit (about 2.9% of all), similar ones and a draw of the others.
SMILES,ZTA DNA inh,pPAFAH inh,EBNA-1 inhibitor,PAFAH1B2 inh,PAFAH1B3 FP inh,PAFAH2 inh,EBNA-1 inh conf,ZTA DNA inh trip,others
O=C(CCCCCn1c(=S)[nH]c2ccccc2c1=O)NCc1ccc2c(c1)OCO2,5,8,32*,-2,0,4,14,-3,
O=C(CSc1nncs1)Nc1nccs1,10,0,-5,1,2,3,/,/,
O=C1CCNc2ccc(-c3ccccc3)cc21,7,2,-5,6,3,0,/,/,
N#C/C(=N\Nc1ccc(S(=O)(=O)N2CCOCC2)cc1)C(N)=S,-10,6,-6,6,4,1,/,/,
COc1ccc2nc(NC(=O)CSc3nnc(C)s3)sc2c1,-8,1,29*,5,4,-4,7,-1,
CC(/C=C1\SC(=S)N(c2ccc(C(=O)O)cc2)C1=O)=C\c1ccccc1,26,35*,36*,2,4,10,-4,23,pPAFAH confirm=28*
COc1ccc(N2CCN(C(=O)C3CCCN3S(=O)(=O)c3cccc4nsnc34)CC2)cc1 (centres undefined),-6,5,7,9,20,5,/,/,
Cc1cc(C)n(-c2ccc(C(=O)OCC(=O)NC(c3ccccc3)c3ccccc3)cc2)n1,19,13,32*,-4,7,3,26,2,
CN(CC(=O)Nc1cccc(F)c1)C(=O)CCc1nc2cc(S(=O)(=O)N3CCOCC3)ccc2n1C,-9,-1,-11,2,8,4,/,/,
O=C(OCc1nnc(-c2ccccc2)o1)c1cc(Cl)ccc1[N+](=O)[O-],-8,2,10,-10,8,17,/,/,
Cc1cc(C(=O)CN2C(=O)NC3(CCCc4sccc43)C2=O)c(C)n1-c1ccc(Cl)cc1 (centres undefined),-4,40*,34*,2,-4,2,17,-11,pPAFAH confirm=42*
CN(c1ccc(OCC(=O)Nc2nc3ccccc3s2)cc1)S(=O)(=O)c1ccccc1,12,-2,47*,-10,-14,-30,23,8,
O=C(/C=C/c1ccc(OC(F)F)cc1)OCC(=O)N1CCc2ccccc21,1,1,4,1,4,5,/,/,
Cc1cc(Cl)ccc1OCC(=O)NC(=S)Nc1ccccc1N1CCOCC1,14,1,44*,-3,6,3,38*,8,
N=C1/C(=C\c2ccc(-c3cccc(C(=O)O)c3)o2)C(=O)N=C2SC=C(c3ccccc3)N12,-8,55*,32*,31*,29*,35*,36*,19,pPAFAH confirm=49*
COc1ccccc1Nc1ncc(C(=O)Nc2ccc(OC)c(OC)c2)c2ccccc12,1,9,80*,-2,0,4,55*,4,
O=C(COC(=O)c1cccc(S(=O)(=O)N2CCCC2)c1)Nc1ccccc1Cl,/,/,/,-1,3,29,/,/,
CCOC(=O)C1=C(C)Nc2nc(SCC)nn2C1c1ccc(OC)cc1 (centres undefined),2,2,33*,-3,-4,5,6,2,
CCCOC(=O)c1ccc(Oc2c(-c3ccc(O)cc3O)n[nH]c2C)cc1,-7,20,-21,-7,9,-10,/,/,
COC(=O)C(C(=O)OC)c1ccc(NC(=O)c2cccc(Cl)c2)cc1,-3,1,60*,1,4,-5,49*,0,
Cc1ccc(C(=O)CSc2nnc(-c3c[nH]c4ccccc34)o2)cc1,-1,48*,29*,1,6,1,-8,-1,pPAFAH confirm=3
C[N+](C)(C)C[C@H](O)CC(=O)[O-],9,3,1,0,6,5,/,/,
CC(=O)Nc1ccc(S(=O)(=O)NCCC(=O)Nc2ccc(C)c(Cl)c2)cc1,8,1,-6,8,2,-1,/,/,
O=C(NCc1ccc(-c2nc3ccccc3s2)cc1)c1cc2ccccc2o1,3,3,28*,2,0,-13,3,5,
CC(N=Cc1cccc(O)c1O)c1ccccc1 (centres undefined),-11,66*,2,17,24,26,/,/,pPAFAH confirm=17
SMILES,ZTA DNA inh,pPAFAH inh,EBNA-1 inhibitor,PAFAH1B2 inh,PAFAH1B3 FP inh,PAFAH2 inh,EBNA-1 inh conf,ZTA DNA inh trip,others
N#C/C(=N\Nc1cccc(C(F)(F)F)c1)C(=O)c1csc(-c2cccnc2)n1,-5,45*,50*,6,10,16,0,4,pPAFAH confirm=63*
C#CCOCCOCCOCCNc1nc(N2CCOCC2)nc(N2CCN(C(=O)CCCCCCCCCCNC(=O)[C@@H](CCSC)n3cc(CCO)nn3)CC2)n1,-20,10,-2,1,2,2,/,/,
COc1ccccc1N(C)S(=O)(=O)c1ccc(C(=O)NC2=NCCS2)cc1,0,0,45*,2,4,-4,2,7,
O=C(COc1ccc([N+](=O)[O-])cc1Cl)N1CCOCC1,-5,4,2,-5,9,-2,/,/,
CN(C(=O)c1cccc(NC(=O)Cc2ccc(NC(=O)C3CCN(C(=O)C4CC4)CC3)cc2)c1)C1CCC1,/,/,/,1,8,4,/,/,
CCOC(=O)Cc1cc(=O)n2[nH]c(-c3ccc(Cl)cc3)cc2n1,-17,35*,11,5,3,19,/,/,pPAFAH confirm=8
CC(c1ccccn1)N(Cc1ccco1)C(=S)Nc1cccc(F)c1 (centres undefined),-25,6,-6,0,0,-1,/,/,
CCCCCn1c(=O)[nH]c2cc(C(=O)NCc3ccc4c(c3)OCO4)ccc2c1=O,-5,2,31*,-1,-3,-9,18,15,
COc1ccc(NS(=O)(=O)c2ccc(O)c(NC(=O)c3ccc(S(=O)(=O)N4CCCCCC4)cc3)c2)cc1,15,46*,28*,1,-16,-26,3,4,pPAFAH confirm=57*
Nc1c(C(=O)CSc2nc(-c3ccccc3)cs2)c(=O)[nH]c(=O)n1C1CC1,11,0,/,-6,-8,-6,/,/,
COc1ccccc1CN=C1NC(=O)C(CC(=O)Nc2ccc(C(C)=O)cc2)S1 (centres undefined),7,-4,8,-4,-3,-2,/,/,
COc1cccc(-c2c(C(=O)N/N=C(\C)c3ccc(Cl)s3)nnn2-c2nonc2N)c1,-6,0,35*,1,8,-1,6,-7,
CC(C)c1ccc(-c2csc3nc[nH]c(=O)c23)cc1,-3,5,-10,6,-3,10,/,/,
